Measured values reported in PubChem BioAssay AID1159580 (chemical genetic matrix, 2015).
The campaign covered roughly 5,500 compounds. About 2,000 (36%) were called active. Not shown: some 18% with an inconclusive outcome. Rule as the data show it: active = normalized growth mostly below about 0.91 (no sharp cut-off); inconclusive = no clear call, values can overlap the other calls; inactive = mostly above about 0.92. The list shows a part of the results.

Test: chemical genetic growth profiling, strain panel (AID 1159580);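 also: tested at 20 µM; growth read once vehicle control cultures reached saturation at 30 °C; 1 = growth at the plate median or of vehicle wells; lower values mean less growth of the strain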
Settings: growth OD
[1] = S. cerevisiae deletion strains, locus YAR019C, strain CDC15, hits give low values
[2] = S. cerevisiae deletion strains, locus YBL105C, strain PKC1, hits give low values
[3] = S. cerevisiae deletion strains, locus YBR135W, strain CKS1, hits give low values
[4] = S. cerevisiae deletion strains, locus YBR136W, strain MEC1, hits give low values
[5] = S. cerevisiae deletion strains, locus YBR160W, strain CDC28, hits give low values
[6] = S. cerevisiae deletion strains, locus YDL017W, strain CDC7, hits give low values
[7] = S. cerevisiae deletion strains, locus YDL028C, strain MPS1, hits give low values
[8] = S. cerevisiae deletion strains, locus YDL101C, strain DUN1, hits give low values
[9] = S. cerevisiae deletion strains, locus YDL108W, strain KIN28, hits give low values
[10] = S. cerevisiae deletion strains, locus YDL132W, strain cdc53, hits give low values
[11] = S. cerevisiae deletion strains, locus YDL214C, strain PRR2, hits give low values
[12] = S. cerevisiae deletion strains, locus YDR052C, strain DBF4, hits give low values
[13] = S. cerevisiae deletion strains, locus YDR054C, strain cdc34, hits give low values
[14] = S. cerevisiae deletion strains, locus YDR226W, strain ADK1, hits give low values
[15] = S. cerevisiae deletion strains, locus YDR477W, strain SNF1, hits give low values
[16] = S. cerevisiae deletion strains, locus YER123W, strain YCK3, hits give low values
[17] = S. cerevisiae deletion strains, locus YER133W, strain GLC7, hits give low values
[18] = S. cerevisiae deletion strains, locus YFL009W, strain cdc4, hits give low values
[19] = S. cerevisiae deletion strains, locus YFL029C, strain CAK1, hits give low values
[20] = S. cerevisiae deletion strains, locus YFR003C, strain YPI1, hits give low values
[21] = S. cerevisiae deletion strains, locus YFR019W, strain FAB1, hits give low values
[22] = S. cerevisiae deletion strains, locus YFR028C, strain CDC14, hits give low values
[23] = S. cerevisiae deletion strains, locus YGR040W, strain KSS1, hits give low values
[24] = S. cerevisiae deletion strains, locus YGR052W, strain FMP48, hits give low values
[25] = S. cerevisiae deletion strains, locus YGR092W, strain DBF2, hits give low values
[26] = S. cerevisiae deletion strains, locus YHR030C, strain SLT2, hits give low values
[27] = S. cerevisiae deletion strains, locus YHR079C, strain IRE1, hits give low values
[28] = S. cerevisiae deletion strains, locus YHR082C, strain KSP1, hits give low values
[29] = S. cerevisiae deletion strains, locus YHR205W, strain SCH9, hits give low values
[30] = S. cerevisiae deletion strains, locus YIL147C, strain SLN1, hits give low values
[31] = S. cerevisiae deletion strains, locus YJL095W, strain BCK1, hits give low values
[32] = S. cerevisiae deletion strains, locus YJL128C, strain PBS2, hits give low values
[33] = S. cerevisiae deletion strains, locus YJL157C, strain FAR1, hits give low values
[34] = S. cerevisiae deletion strains, locus YJR016C, strain ILV3, hits give low values
[35] = S. cerevisiae deletion strains, locus YJR066W, strain TOR1 (second series), hits give low values
[36] = S. cerevisiae deletion strains, locus YJR066W, strain TOR1, hits give low values
[37] = S. cerevisiae deletion strains, locus YKL048C, strain ELM1, hits give low values
[38] = S. cerevisiae deletion strains, locus YKL067W, strain YNK1, hits give low values
[39] = S. cerevisiae deletion strains, locus YKL101W, strain HSL1, hits give low values
[40] = S. cerevisiae deletion strains, locus YKL193C, strain SDS22, hits give low values
[41] = S. cerevisiae deletion strains, locus YKL203C, strain TOR2, hits give low values
[42] = S. cerevisiae deletion strains, locus YLR113W, strain HOG1, hits give low values
[43] = S. cerevisiae deletion strains, locus YLR133W, strain CKI1, hits give low values
[44] = S. cerevisiae deletion strains, locus YLR403W, strain SFP1, hits give low values
[45] = S. cerevisiae deletion strains, locus YML070W, strain DAK1, hits give low values
[46] = S. cerevisiae deletion strains, locus YMR205C, strain PFK2 (second series), hits give low values
[47] = S. cerevisiae deletion strains, locus YMR277W, strain FCP1, hits give low values
[48] = S. cerevisiae deletion strains, locus YNL006W, strain LST8, hits give low values
[49] = S. cerevisiae deletion strains, locus YNL020C, strain ARK1, hits give low values
[50] = S. cerevisiae deletion strains, locus YNL161W, strain CBK1, hits give low values
[51] = S. cerevisiae deletion strains, locus YNL183C, strain NPR1, hits give low values
[52] = S. cerevisiae deletion strains, locus YNL207W, strain RIO2, hits give low values
[53] = S. cerevisiae deletion strains, locus YNL222W, strain SSU72, hits give low values
[54] = S. cerevisiae deletion strains, locus YNL307C, strain MCK1 (second series), hits give low values
[55] = S. cerevisiae deletion strains, locus YOL136C, strain PFK27, hits give low values
[56] = S. cerevisiae deletion strains, locus YOR061W, strain CKA2, hits give low values
[57] = S. cerevisiae deletion strains, locus YOR119C, strain RIO1, hits give low values
[58] = S. cerevisiae deletion strains, locus YOR231W, strain MKK1, hits give low values
[59] = S. cerevisiae deletion strains, locus YOR329C, strain SCD5, hits give low values
[60] = S. cerevisiae deletion strains, locus YPL031C, strain PHO85, hits give low values
[61] = S. cerevisiae deletion strains, locus YPL153C, strain RAD53, hits give low values
[62] = S. cerevisiae deletion strains, locus YPL204W, strain HRR25, hits give low values
[63] = S. cerevisiae deletion strains, locus YPL209C, strain IPL1, hits give low values
[64] = S. cerevisiae deletion strains, locus YPL256C, strain CLN2, hits give low values
[65] = S. cerevisiae deletion strains, locus YPR025C, strain CCL1, hits give low values
[66] = S. cerevisiae deletion strains, locus YPR106W, strain ISR1, hits give low values
[67] = S. cerevisiae deletion strains, locus YPR111W, strain DBF20, hits give low values
[68] = S. cerevisiae deletion strains, strain NNK1, hits give low values
[69] = S. cerevisiae deletion strains, locus YAL013W, strain DEP1, hits give low values
[70] = S. cerevisiae deletion strains, locus YBR229C, strain ROT2, hits give low values
[71] = S. cerevisiae deletion strains, locus YDR150W, strain NUM1, hits give low values
[72] = S. cerevisiae deletion strains, locus YEL061C, strain CIN8, hits give low values
[73] = S. cerevisiae deletion strains, locus YGR078C, strain PAC10, hits give low values
[74] = S. cerevisiae deletion strains, locus YHR087W, strain rtc3, hits give low values
[75] = S. cerevisiae deletion strains, locus YJL187C, strain SWE1, hits give low values
[76] = S. cerevisiae deletion strains, locus YJR043C, strain POL32, hits give low values
[77] = S. cerevisiae deletion strains, locus YJR075W, strain HOC1, hits give low values
[78] = S. cerevisiae deletion strains, locus YLR039C, strain RIC1, hits give low values
[79] = S. cerevisiae deletion strains, locus YLR058C, strain SHM2 (second series), hits give low values
[80] = S. cerevisiae deletion strains, locus YLR085C, strain ARP6, hits give low values
[81] = S. cerevisiae deletion strains, locus YLR262C, strain YPT6, hits give low values
[82] = S. cerevisiae deletion strains, locus YML094W, strain GIM5, hits give low values
[83] = S. cerevisiae deletion strains, locus YMR219W, strain ESC1, hits give low values
[84] = S. cerevisiae deletion strains, locus YMR263W, strain SAP30, hits give low values
[85] = S. cerevisiae deletion strains, locus YNL153C, strain GIM3, hits give low values
[86] = S. cerevisiae deletion strains, locus YNL298W, strain CLA4 (second series), hits give low values
[87] = S. cerevisiae deletion strains, locus YNL322C, strain KRE1, hits give low values
[88] = S. cerevisiae deletion strains, locus YNR030W, strain Alg12, hits give low values
[89] = S. cerevisiae deletion strains, locus YPL055C, strain LGE1, hits give low values
[90] = S. cerevisiae deletion strains, locus YPL241C, strain CIN2, hits give low values
[91] = S. cerevisiae deletion strains, locus YPR135W, strain CTF4, hits give low values

Measured: normalized growth

Cc1cccc(Cl)c1/C=N\NC(N)=S
inactive: [2] 0.911 | [3] 0.904 | [11] 0.867 | [15] 0.765 | [16] 0.873 | [17] 0.805 | [21] 0.957 | [23] 0.8 | [24] 0.818 | [25] 0.79 | [27] 0.94 | [28] 0.893 | [29] 1.02 | [31] 0.934 | [32] 0.973 | [33] 0.855 | [35] 0.837 | [36] 0.755 | [37] 0.88 | [38] 0.886 | [39] 0.919 | [42] 1.04 | [43] 0.886 | [44] 0.756 | [45] 0.932 | [46] 0.886 | [48] 0.953 | [49] 0.904 | [50] 0.924 | [51] 0.77 | [53] 0.931 | [54] 0.797 | [55] 0.948 | [56] 0.864 | [58] 0.949 | [59] 0.927 | [60] 0.824 | [61] 0.868 | [62] 0.877 | [63] 0.912 | [64] 1.03 | [65] 0.914 | [66] 0.927 | [67] 0.919 | [68] 0.932
active: [1] 0.868 | [4] 0.862 | [5] 0.892 | [6] 0.896 | [7] 0.88 | [8] 0.89 | [9] 0.869 | [10] 0.877 | [12] 0.858 | [13] 0.865 | [14] 0.826 | [18] 0.881 | [19] 0.865 | [20] 0.899 | [22] 0.828 | [26] 0.644 | [30] 0.87 | [34] 0.885 | [40] 0.872 | [41] 0.671 | [47] 0.87 | [52] 0.845 | [57] 0.625

S=C(N/N=C\c1ccc(Cl)cc1)N/N=C\c1ccc(Cl)cc1
inactive: [1] 0.957 | [2] 0.962 | [3] 0.962 | [4] 0.973 | [5] 0.969 | [6] 0.961 | [7] 0.959 | [8] 0.992 | [9] 0.967 | [10] 0.957 | [11] 0.77 | [12] 0.967 | [13] 0.944 | [14] 0.972 | [15] 0.81 | [17] 0.748 | [18] 0.952 | [19] 0.955 | [20] 0.965 | [21] 0.832 | [22] 0.963 | [23] 0.849 | [24] 0.779 | [27] 0.588 | [28] 0.817 | [29] 0.793 | [30] 0.966 | [31] 0.653 | [32] 0.991 | [34] 0.955 | [36] 0.596 | [37] 0.833 | [40] 0.961 | [41] 0.783 | [44] 0.738 | S. cerevisiae deletion strains, locus YMR001C, strain CDC5, hits give low values 0.965 | [46] 0.746 | [47] 0.953 | [48] 0.96 | [50] 0.963 | [51] 0.81 | [52] 0.955 | [53] 0.961 | S. cerevisiae deletion strains, locus YOL078W, strain AVO1, hits give low values 0.96 | [55] 0.75 | [57] 0.866 | [58] 0.697 | [59] 0.957 | [60] 0.688 | [62] 0.682 | [63] 0.967 | [65] 0.966 | [66] 0.972 | [67] 0.975 | [68] 0.984 | S. cerevisiae deletion strains, strain TSCII, hits give low values 0.955
active: [16] 0.477 | [25] 0.284 | [26] 0.64 | [33] 0.582 | [35] 0.448 | [38] 0.645 | [39] 0.714 | [42] 0.66 | [43] 0.693 | [45] 0.663 | [49] 0.576 | [54] 0.469 | [56] 0.618 | [61] 0.654 | [64] 0.686

NC(=S)N/N=C\c1cc(F)cc(F)c1
inactive: [69] 0.97 | [70] 1.01 | [8] 1.04 | [71] 0.96 | [72] 0.94 | [73] 0.998 | S. cerevisiae deletion strains, locus YGR229C, strain SMI1, hits give low values 0.944 | [26] 0.778 | [74] 1.08 | [75] 0.971 | [76] 0.98 | [77] 1.02 | [78] 1.05 | [79] 0.994 | [81] 1.04 | [82] 0.923 | [83] 0.999 | [84] 0.92 | [85] 0.976 | [87] 1.05 | [88] 0.922 | [89] 0.963 | [90] 0.933 | [91] 0.78 | S. cerevisiae strains, strain wild type, hits give low values 0.923
active: [80] 0.34 | S. cerevisiae deletion strains, locus YMR307W, strain GAS1, hits give low values 0.574 | [86] 0.761

NC(=S)N/N=C\c1ccc(F)c(Cl)c1
active: [69] 0.921 | [72] 0.804 | [26] 0.605 | [80] 0.198 | [82] 0.759 | [86] 0.661 | [88] 0.811
inactive: [70] 0.995 | [8] 0.972 | S. cerevisiae deletion strains, locus YDL134C, strain PPH21, hits give low values 0.992 | [71] 1 | [73] 0.988 | [74] 1.04 | [75] 0.981 | [76] 0.996 | [77] 1.04 | [78] 0.966 | [79] 0.996 | [81] 1.06 | [83] 0.999 | [84] 0.919 | S. cerevisiae deletion strains, locus YNL128W, strain TEP1, hits give low values 0.944 | [85] 0.961 | [87] 1.04 | [89] 0.849 | [90] 0.889 | [91] 0.655
